In PubChem BioAssay (NCI) one finds growth data, which are given here for 12 compounds.

The structures appear in SMILES notation. About 83,000 compounds went through this panel and 20% of them were active in at least one assay; those are over-represented in the sample as a whole.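 Step 1: grow cells in 96-well plates. Step 2: add test compound at a single concentration. Step 3: incubate 48 h. Step 4: record percent growth.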 Activity calls are given as the source filed them. Rule for the calls: active = growth percent below 10; inactive = the rest.

This experiment relates to NCI-H460 lung. The experiment can be described thus: NCI-60 one-dose screen, 48 h (100 = growth as untreated, 0 = no growth, -100 = all killed). The settings on record: 10 µM.
Regarding `COc1cccc(-c2ccnc(/N=C(\N)Nc3ccc(S(=O)(=O)Nc4nc(C)cc(C)n4)cc3)n2)c1`, the growth was 106% (inactive).

For the compound `O/N=C(\CSc1nnc(-c2c[nH]c3ccccc23)n1-c1ccccc1)c1ccc(Cl)cc1`, the growth was 10.5% (inactive). On to `COC(=O)c1c(C(=O)OC)c2n(c1C)[C@@H]([C@@H](C)[C@H]1CC[C@H]3[C@@H]4CCC5=CC(=O)CC[C@]5(C)[C@H]4CC[C@]13C)SC2`, for which the growth is 25.1% (inactive).

Take `Cc1ccc(-c2cc(C(=O)N=Nc3c(O)[nH]c4ccc(Br)cc34)c3ccccc3n2)cc1`: the growth was 47.3% (inactive). Consider `COc1ccc(-c2c(N)c(=O)n(C)c3ccccc23)cc1`, for which the growth was 88.1% (inactive). As to `O=c1cc(-c2ccccc2)oc2cc(OCCCNCc3ccccc3)cc(O)c12`, the growth was -53.4% (active). With `COc1cccc2nc(Nc3cccc(NC(=O)c4ccc(CN5CCCN(C)CC5)c(C(F)(F)F)c4)c3)ccc12`, the growth is -83.6% (active).

For the compound `COc1ccc(-c2cc(-c3cc(C(=O)c4ccc(Br)cc4)n4ccc(C)cc34)nc(N)c2C#N)cc1`, the growth was 84.7% (inactive). Consider `O=C1CCC(N2Cc3c(NCc4ccc(-c5ccccc5)cc4)cccc3C2=O)C(=O)N1` (configuration not stated), for which the growth was 36.4% (inactive).

On to `COc1ccc(CN2[C@@H](C(=O)NCc3ccc(C(=O)NO)cc3)Cc3c([nH]c4ccccc34)[C@@H]2C2CC2)cc1`, for which the growth is 13.7% (inactive).

As for `CCOC(=O)c1c(CSc2ccccc2)n(C)c2cc(CN(C)C)c(O)c(CN(C)C)c12`, the growth was 34.6% (inactive). On to `CCOC(=O)CNC(=O)CN(Cc1ccccc1)C(=O)[C@@]1(C)CCC[C@]2(C)[C@H]3C[C@H]4C(C(C)C)=C[C@]3(CC[C@H]21)[C@@H]1C(=O)OC(=O)[C@@H]14`, for which the growth is 61.1% (inactive).
